From PubChem BioAssay AID2778 (National Center for Advancing Translational Sciences (NCATS), 2010) come the findings set out here.

This assay concerns the target Menin (Homo sapiens) (UniProt O00255). The assay can be described thus: Confirmation of Inhibitors Targeting the Menin-MLL Interaction in MLL Related Leukemias: Confirmation in an HTRF (commercial TR-FRET) Assay using His-tagged menin and biotin-labeled MLL peptide. Particulars: His-menin / biotin-MLL peptide binding; series mostly up to 126 µM. Summed up: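 Compounds were incubated 1 hr at ambient with a preformed His6-menin (200 nM)/biotinylated MLL-w.t. peptide (80 nM) complex in Tris pH 7.5 buffer; anti-His Eu-cryptate (3.5 nM) and SA-XL665 (10 nM) added, TR-FRET read after 1h.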
(In general: TR-FRET usually uses a lanthanide donor and a delayed reading to cut background.)

Results filed as inconclusive are left out. A call without a number means that no potency is given here. Calls of active or inactive are those of the source. Calls follow the shape of the dose curve; as a rule, active = well fitted inhibition curve with a large enough effect; inconclusive = small, poorly fitted or top-dose-only effect, or effect the other way; inactive = flat fitted curve, though single readings scatter. Positions of bridges follow the written chain, without caps; N, C: chain ends. Non-standard residues stand in square brackets, D forms with d. Residues, ends and D or L forms follow the SMILES beside them. ξ: configuration not given here. *: point of attachment. Octanoyl(6-Me) = CCC(C)CCCCC(=O)*; ξThr(3R) = C[C@@H](O)C(N)C(=O)O; dDab = NCC[C@@H](N)C(=O)O; Dab = NCC[C@H](N)C(=O)O
Potency is read from the fitted curve at half-maximal effect.

Menin (Homo sapiens), sequence (O00255 whole entry, looked up): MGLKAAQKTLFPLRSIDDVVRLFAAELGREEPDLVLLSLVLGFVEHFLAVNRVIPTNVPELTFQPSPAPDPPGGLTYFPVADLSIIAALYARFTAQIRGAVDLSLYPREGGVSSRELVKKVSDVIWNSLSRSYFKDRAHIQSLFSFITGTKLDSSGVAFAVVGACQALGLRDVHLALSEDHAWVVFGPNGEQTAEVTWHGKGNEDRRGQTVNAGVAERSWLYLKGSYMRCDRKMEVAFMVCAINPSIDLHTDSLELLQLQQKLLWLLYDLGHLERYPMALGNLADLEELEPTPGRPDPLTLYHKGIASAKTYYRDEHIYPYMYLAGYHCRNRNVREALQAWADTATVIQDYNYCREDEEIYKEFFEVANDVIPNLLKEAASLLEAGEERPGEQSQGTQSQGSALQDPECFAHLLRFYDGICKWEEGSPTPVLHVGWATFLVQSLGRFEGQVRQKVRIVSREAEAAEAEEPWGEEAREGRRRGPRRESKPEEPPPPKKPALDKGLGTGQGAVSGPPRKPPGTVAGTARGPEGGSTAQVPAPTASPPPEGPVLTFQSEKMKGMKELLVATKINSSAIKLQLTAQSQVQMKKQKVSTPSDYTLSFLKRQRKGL

On to `Cn1c(=O)[nH]c(=O)c2c1nc(Br)n2CCSc1nc2ccccc2o1`, for which the Potency result was “inactive”.

On to `NS(=O)(=O)c1ccc(NC(=O)c2ccc(-c3ccccc3)cc2)cc1`, for which the Potency is 63.1 µM (active).

`CN(C)c1ccc(N=Nc2ccc(C(=O)O)cc2)cc1`: the Potency result is “inactive”.

On to `O=C(CSc1nnnn1-c1ccc(O)cc1)N1N=C(c2ccc3ccccc3c2)CC1c1ccccc1` (stereo not drawn), for which the Potency entry was “inactive”.

`Cc1c(F)cccc1NS(=O)(=O)c1ccc2c(c1)c(C)cc(=O)n2C`: the Potency result was “inactive”.

For `O=C(Nc1nccs1)C(Br)C(Br)c1ccccc1` (stereo not drawn), the Potency entry was “inactive”.

For the compound `Cc1[nH]nc(-c2ccc(OCc3cnn(-c4ccccc4)c3)c(C)c2O)c1Oc1ccccc1`, the Potency result was “inactive”.

`c1ccc(-c2ccc(-c3csnn3)cc2)cc1`: the Potency result is “inactive”.

With `Cc1ccc(C(C[N+](=O)[O-])c2c(C)[nH]n(-c3ccccc3)c2=O)cc1` (stereo not drawn), the Potency result is “inactive”.

As to `CCCn1c(C2CCCN2c2nc(C)cs2)nc2cc(Cl)c(Cl)cc21` (stereo not drawn), the Potency entry is “inactive”.

As for `Cc1cccc(Nc2nnc(SCC(=O)NC(=O)Nc3ccc4c(c3)OCCO4)s2)c1`, the Potency result is “inactive”.

Regarding `CCNc1ccccc1CP(=O)(c1ccccc1)c1ccccc1O` (stereo not drawn), the Potency is 89.1 µM (active).

Take `CCC(=O)NC(=S)Nc1ccc(-c2nc3ccc(C)cc3s2)cc1`: the Potency entry is “inactive”.

Take `O=C(C1=C(O)C(=O)N(CCN2CCOCC2)C1c1cccc(Br)c1)c1cccs1` (stereo not drawn): the Potency result is “inactive”.

As to `O=C(NC1CCN(c2ncccn2)CC1)c1c(F)cccc1F`, the Potency entry was “inactive”.

In the case of `O=C1C(SCCO)=C(SCCO)C(=O)c2ccccc21`, the Potency is 39.8 µM (active).

Consider `CC(=O)c1cccc(NS(=O)(=O)c2ccc(N/C=C\C(=O)c3ccc(F)cc3)cc2)c1`, for which the Potency result was “inactive”.

On to `CCn1ncc(C(=O)Nc2cc(C)on2)c1C`, for which the Potency result is “inactive”.

For `Clc1ccc(-c2nnc(-c3ccccc3)nc2-c2c[nH]c3ccccc23)cc1`, the Potency result was “inactive”.

In the case of `CCC(C)CCCCC(=O)N[C@@H](CCN)C(=O)N[C@H](C(=O)N[C@@H](CCN)C(=O)N[C@H]1CCNC(=O)C([C@@H](C)O)NC(=O)[C@@H](CCN)NC(=O)[C@H](CCN)NC(=O)[C@H](CC(C)C)NC(=O)[C@@H](CC(C)C)NC(=O)[C@H](CCN)NC1=O)[C@@H](C)O` (stereo partly drawn) ({Octanoyl(6-Me)}-[Dab]T[Dab][Dab][Dab][dL]L[Dab][dDab][ξThr(3R)]; lactam 4-C), the Potency entry is “inactive”.

As to `CCCOc1ccc(C(=O)N2CCN(Cc3ccc4c(c3)OCO4)CC2)cc1`, the Potency result is “inactive”.

For the compound `O=C(CSc1ccc(Cl)cc1)Nc1ccc(NC(=O)c2ccco2)cc1`, the Potency entry is “inactive”.

For the compound `CC(=O)N1CCCc2cc(S(=O)(=O)N3CCCC(C(=O)N4CCN(c5ccccc5)CC4)C3)ccc21` (stereo not drawn), the Potency result is “inactive”.

For the compound `Cc1sc2ncnc(NC3CCN(Cc4ccccc4)CC3)c2c1C`, the Potency was 126 µM (active).

Take `CCCOc1ccc(C(=O)NNC(=S)NC(=O)c2cc(-c3ccc(Cl)cc3)nc3ccccc23)cc1`: the Potency result was “inactive”.

Consider `N=c1oc2ccccc2cc1-c1nc(-c2ccc(Cl)cc2)cs1`, for which the Potency result was “inactive”.

In the case of `Cc1ccc(NS(=O)(=O)c2csc(C(N)=O)c2)cc1C`, the Potency entry was “inactive”.

Turning to `Cc1ccc(NC(=O)C(C)N2C(=O)c3ccccc3C2=O)c(C)c1` (stereo not drawn), the Potency result is “inactive”.

As to `O=C(O)/C(=C\c1ccc(F)cc1)c1ccc(-c2ccccc2)cc1`, the Potency entry is “inactive”.

Take `O=C(Nc1ccc2c(c1)OCO2)c1ccccc1`: the Potency entry was “inactive”.

As for `CN1[C@H](CC(=O)c2ccccc2)CCC[C@H]1C[C@@H](O)c1ccccc1`, the Potency entry was “inactive”.

As for `Cc1ccc(/C=C2\SC(=S)N(CC(=O)Nc3ncc(Cc4ccccc4Cl)s3)C2=O)cc1`, the Potency entry was “inactive”.

As for `CCCN(CCC)CCCNC(=S)Nc1ccc2nc(N3CCCC3)cc(C)c2c1`, the Potency result is “inactive”.

`O=C(N/N=C/c1cn(-c2ccccc2)nc1-c1cc2ccccc2o1)c1ccccc1Br`: the Potency result is “inactive”.

Take `Cc1ccc(S(=O)(=O)c2cc(OC(=O)c3ccco3)ccc2OC(=O)c2ccco2)cc1`: the Potency entry is “inactive”.

In the case of `O=C(NCC1CCCO1)c1ccc(OC2CCN(C(=O)C3CC3)CC2)cc1` (stereo not drawn), the Potency result was “inactive”.

With `CCOC(=O)Cn1cnc2scc(-c3ccc(C)c(C)c3)c2c1=O`, the Potency entry is “inactive”.

Regarding `COCCNC(=O)C(OC(=O)c1nsc(Cl)c1Cl)C(C)C` (stereo not drawn), the Potency result was “inactive”.

For `Cn1c(=O)n(C)c2cc3[nH]cnc3cc21`, the Potency entry is “inactive”.

As to `O=C(COC(=O)c1ccc(NS(=O)(=O)c2cccs2)cc1)Nc1nc2c(F)c(F)c(F)cc2s1`, the Potency was 39.8 µM (active).

As for `O=C(CCn1nc(-c2ccccc2)ccc1=O)N1CCN(c2ccccn2)CC1`, the Potency result was “inactive”.

Regarding `N=C1c2ccccc2CN1c1ccc(N2CCOCC2)c(S(=O)(=O)Nc2ccc(Cl)cc2)c1`, the Potency was 79.4 µM (active).

Regarding `CC(=O)O[C@H]1CSC[C@H]1NC(=O)c1ccccc1`, the Potency result was “inactive”.
